The list is not random: actives were taken first. Their share in the collection is about 1.7%.
ARNT TACC3 PPI = disruptors of ARNT/TACC3 protein interaction, primary screen, biochemical, AlphaScreen, single concentration. Transforming acidic coiled-coil-containing protein 3 (Homo sapiens), Q9Y6A5. AlphaScreen His-ARNT PAS-B/GST-TACC3 binding, luminescence; TACC3 fragment carries E629A point mutation. inhibition, % at 9.99 µM. actives 0.66% (n = 390,000). AID 623870, 2012;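 active = mean inhibition of replicates at least 50% and at least half of replicates each reaching 50%; inconclusive = half or more replicates reach 50% but mean below 50%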;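 also: 0% = complete ARNT plus TACC3 wells and 100% = ARNT alone without TACC3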
aDG glyco up = activators of alpha-DG glycosylation, primary screen, uHTS, Pro5-aDG cells, AlphaScreen; activation, % at 10 µM; alpha-DG glycosylation AlphaScreen (IIH6); 0% Pro5, 100% B10-LARGE cell signal; actives 0.22% (n = 360,000); AID 624168, 2012;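 active = activation of at least 8% versus controls, or a plate z-score of at least 8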;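 also: Pro5 are CHO cells carrying HIG-tagged alpha-DG that lacks glycosylation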
Glyco luc inh = increase of ERlucT glycosylation luciferase signal, primary screen, N-linked glycosylation inhibitor project, D54 ERlucT cells, luminescence, set 2; D54 ERlucT glycosylation luciferase reporter, 24 h; percent of 100 nM tunicamycin response; AID 588692, 2011; reporter increase, % at 12.5 µM; actives 0.23% (n = 360,000);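 active = mean luciferase reporter signal, scaled so untreated is 0 and the glycosylation-blocking control 100, at or above a set limit in every replicate; inconclusive = mean reaches the limit but not every replicate does; inactive = mean below the limit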;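 also: luciferase carries N-glycosylation sites so blocking glycosylation raises the light; 0% = median of neutral control wells and 100% = median of 100 nM tunicamycin wells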
Cardio protect = cardioprotection against H2O2-induced cell death, primary screen, uHTS, H9c2 cells, ATPLite luminescence; H9c2 cardiomyocytes, H2O2 injury protection, 2 h; AID 588492, 2011; protection from H2O2 cell death, % at 20 µM; actives 0.63% (n = 360,000);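 active = compounds giving at least 50% protection of heart cells from peroxide-induced death in the single-dose screen, raw or plate-pattern-corrected value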;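 also: 0% = DMSO wells with peroxide and 100% = DMSO wells without peroxide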
Vif inh = HIV Vif self-association inhibitors, primary screen, imaging, HEK293T, single point | HEK293T cells, Vif self-association by quenched fluorescence, 24 h | inhibition, % at 7.49 µM | actives 0.35% (n = 340,000) | AID 602346, 2012; in the data active = inhibition above about 50%, passing the limit was not always enough; inconclusive = no clear call, values can overlap the other calls; inactive = below about 31%
* = called active by the depositor; i = inactive; ? = inconclusive; · = no result shown.

SMILES | ARNT TACC3 PPI | aDG glyco up | Glyco luc inh | Cardio protect | Vif inh
CCOC(=O)C1CCN(S(=O)(=O)c2cccc(-c3cn4cc(C)ccc4n3)c2)CC1 | 7 | 0 | -1 | -25 | 64*
C[C@@H]1CN([C@H](C)CO)S(=O)(=O)c2ccc(/C=C/c3ccccc3)cc2O[C@@H]1CN(C)C(=O)NC1CCCC1 | -6 | · | · | · | ·
CCn1c(O)c(/C=N/N=C/c2ccc(OC)cc2)c2cc(C3=NNC(=O)CC3)ccc21 | · | 0 | -3 | -1 | i
Fc1ccc(CNc2ncnc3c2cnn3-c2ccccc2)cc1 | -2 | 2 | 5 | -19 | -12
CCC(=O)N1CC[C@H]2[C@@H]1c1cc(-c3ccccc3F)ccc1N(C)[C@H]2CO | -5 | · | · | · | ·
COc1cc(C(=O)NC(=S)NNC(=O)c2cnccn2)cc(OC)c1OC | 65* | 0 | -3 | 24 | -4
CC(C)NC(=O)Nc1ccc2c(c1)C(=O)N([C@@H](C)CO)C[C@@H](C)[C@@H](CN(C)C(=O)C1CCCCC1)OCCCC[C@H](C)O2 | 12 | · | · | · | ·
CCOC(=O)CCCn1nc(C)n2c(cc3sccc32)c1=O | 16 | 0 | -1 | 16 | ·
c1ccc(CN2CCN(c3nc(-c4ccccn4)nc4ccccc34)CC2)cc1 | -3 | 0 | 1 | -5 | ·
Cc1ccc(/C(=N/Nc2ncnc3ccccc23)C(=O)O)cc1 | 61* | 0 | 0 | 1 | 6
COc1cc(C2N=C(c3ccccc3)NO2)cc(Br)c1O (stereo not given) | 6 | 0 | 4 | 3 | 3
C[C@@H]1CN([C@@H](C)CO)C(=O)c2cc(-c3ccccc3)cnc2O[C@H]1CN(C)C(=O)C1CCCCC1 | -5 | · | · | · | ·
Cc1ccc2occ(C(c3nnnn3C3CCCC3)N3CCN(C(=O)c4ccco4)CC3)c(=O)c2c1 (stereo not given) | 7 | 0 | -4 | 52* | -7
CCc1ccc(/C(C)=N\Nc2ccc([N+](=O)[O-])cc2)cc1 | 14 | 0 | -1 | -11 | 60*
O=C(Nc1cnccn1)Nc1ccccc1Cl | -6 | 0 | 2 | -3 | 51*
O=C(C[C@H]1C=C[C@@H](NC(=O)c2cccc(F)c2)[C@@H](CO)O1)NCc1ccccc1 | -23 | · | · | · | ·
c1n[nH]c(NC2=NCCC2)n1 | 61* | 0 | 1 | -1 | -4
COc1ccccc1/C=C/C(=O)/C=C/c1ccccc1O | 1 | 0 | 39* | -15 | -4
COC(=O)[C@@H]1[C@@H](CO)[C@@H]2Cn3c(ccc(-c4cccc(F)c4)c3=O)[C@@H]2N1CC1CCCC1 | 16 | · | · | · | ·
NC(=S)N/N=C/c1c(O)ccc2ccccc12 | 41 | 1 | 11 | 57* | 3
O=C(Cn1[nH]c(=O)c2ccccc2c1=O)OCC(=O)N(Cc1ccccc1)Cc1ccccc1 | 1 | 0 | 1 | 106* | 6
CN1CCc2c(sc(NC(=O)c3ccc(S(=O)(=O)N4CCCCCC4)cc3)c2C(N)=O)C1 | 0 | 33* | 10 | 1 | i
C[C@H](CO)N1C[C@H](C)[C@@H](CN(C)C(=O)CN(C)C)Oc2ncc(C#CCC3CCCC3)cc2C1=O | -8 | · | · | · | ·
CC1=C(Nc2ccc(C(=O)O)cc2)C(=O)c2ccccc2C1=O | 3 | 1 | 4 | -12 | 35
O=C(NCCN1CCOCC1)c1cnn2c(-c3ccccc3)cc(-c3ccccc3)nc12 | 7 | 0 | 3 | 79* | -3
SMILES | ARNT TACC3 PPI | aDG glyco up | Glyco luc inh | Cardio protect | Vif inh
COc1ccc(S(=O)(=O)N(C)C[C@@H]2Oc3ccc(NC(=O)CCCN(C)C)cc3CC(=O)N([C@@H](C)CO)C[C@H]2C)cc1 | -4 | · | · | · | ·
C[C@H](CO)N1C[C@H](C)[C@@H](CN(C)C(=O)CC2CC2)Oc2cc(C#CCN(C)C)ccc2S1(=O)=O | 5 | · | · | · | ·
O=C(CCn1cnc(-c2ccccc2)c1-c1ccccc1)N/N=C/c1ccccc1O | 3 | 0 | 6 | 57* | -20
COc1ccc(C(=O)NCc2oc(-c3ccccc3)cc2C(=O)O)cc1 | -2 | 0 | 0 | -1 | 61*
Cc1ccccc1Nc1c(-c2ccccn2)nc2ccccn12 | 59* | 1 | 8 | 10 | -4
CC(C)CC#Cc1cnc2c(c1)C(=O)N([C@H](C)CO)C[C@@H](C)[C@H](CN(C)C(=O)c1cccnc1)O2 | -5 | · | · | · | ·
OCCN1CCN(Cc2cc(Br)cc(Br)c2O)CC1 | -27 | 0 | 1 | 4 | 1
COc1cc(C(=O)Oc2c(CN3CCOCC3)cc(Cl)c3cccnc23)cc(OC)c1OC | 70* | 0 | -11 | 41 | -18
COc1cccc(S(=O)(=O)N[C@@H]2CC[C@@H](CCn3cc(-c4ccccc4)nn3)O[C@H]2CO)c1 | -2 | · | · | · | ·
CCc1ccc(C(C)NC(=O)c2cc(C)oc2C)cc1 (stereo not given) | -1 | 0 | 10 | 56* | 7
Cc1cc(Nc2ccc(Br)cc2)n2nc(C)nc2n1 | 11* | 0 | 4 | 16 | -4
COc1ccccc1CNC(=O)C[C@H]1CC[C@@H]2[C@H](COC[C@H](O)CN2C(=O)Nc2ccccc2)O1 | -3 | · | · | · | ·
Cc1ccc2cc(CN(C(=O)c3ccco3)c3ccccc3C)c(=O)[nH]c2c1 | -3 | 0 | -3 | -8 | ?
c1ccc(-c2cccc(-c3ccccn3)n2)nc1 | · | 1 | -13 | 65* | 3
COc1ccc(NC(=O)N(C)[C@H]2C[C@H]3c4[nH]c5ccc(-c6ccc7c(c6)OCO7)cc5c4CCN3C[C@H]2[C@H](C)O)cc1 | · | 0 | 2 | 54* | -1
NC(N)=N/N=C/c1ccc2cccc(OCc3ccccc3)c2n1 | 25 | 0 | 29* | -12 | -21
NC1=CC(=O)C(=O)c2ccccc21 | 18* | 0 | -8 | -10 | 19
Cc1nc(-n2[nH]c3c(c2=O)CCCC3)[nH]c(=O)c1Cc1ccccc1 | 59* | 1 | 1 | 70* | ·
O=C(C[C@H]1CC[C@H]2[C@@H](COC[C@@H](O)CN2Cc2cccc(Cl)c2)O1)NCC1CCCCC1 | 0 | · | · | · | ·
C=C1C(=O)O[C@@H]2[C@H]1[C@@H](OC(=O)/C(C)=C/C)C/C(C)=C\C(=O)/C=C(\C)[C@@H]2O | -3 | 0 | 8 | -17 | 97*
COc1cc(CN2CCc3ccccc3C2)ccc1O | -14 | 0 | 93* | -16 | -1
COc1cc(/C=N/NC(=O)c2cccnc2)ccc1OCC(=O)Nc1ccccc1Cl | -6 | 1 | 1 | 51* | 1
O=C(CCc1nc2ccccc2[nH]c1=O)OCC(=O)N1CCc2ccccc21 | -2 | 0 | 2 | 8 | 9
Cc1c(O)ccc(/C=N/Nc2ncccc2[N+](=O)[O-])c1O | -7 | 5.8* | -9 | 15 | -1

Screens from PubChem.
